KDM5B inhibitor: inhibitors of human KDM5B histone demethylase | KDM5B demethylase, FDH-coupled NADH fluorescence (FDH is formaldehyde dehydrogenase) | actives 2.6% (n = 220,000) | Potency, µM (doses to about 57.7 µM), most hits filed as inhibitors | AID 1347165; active = well fitted inhibition curve with a large enough effect; also: 0% is about no effect; nearly all actives have a fitted effect of over 70% in size
Target sequence (Q9UGL1 whole entry, looked up): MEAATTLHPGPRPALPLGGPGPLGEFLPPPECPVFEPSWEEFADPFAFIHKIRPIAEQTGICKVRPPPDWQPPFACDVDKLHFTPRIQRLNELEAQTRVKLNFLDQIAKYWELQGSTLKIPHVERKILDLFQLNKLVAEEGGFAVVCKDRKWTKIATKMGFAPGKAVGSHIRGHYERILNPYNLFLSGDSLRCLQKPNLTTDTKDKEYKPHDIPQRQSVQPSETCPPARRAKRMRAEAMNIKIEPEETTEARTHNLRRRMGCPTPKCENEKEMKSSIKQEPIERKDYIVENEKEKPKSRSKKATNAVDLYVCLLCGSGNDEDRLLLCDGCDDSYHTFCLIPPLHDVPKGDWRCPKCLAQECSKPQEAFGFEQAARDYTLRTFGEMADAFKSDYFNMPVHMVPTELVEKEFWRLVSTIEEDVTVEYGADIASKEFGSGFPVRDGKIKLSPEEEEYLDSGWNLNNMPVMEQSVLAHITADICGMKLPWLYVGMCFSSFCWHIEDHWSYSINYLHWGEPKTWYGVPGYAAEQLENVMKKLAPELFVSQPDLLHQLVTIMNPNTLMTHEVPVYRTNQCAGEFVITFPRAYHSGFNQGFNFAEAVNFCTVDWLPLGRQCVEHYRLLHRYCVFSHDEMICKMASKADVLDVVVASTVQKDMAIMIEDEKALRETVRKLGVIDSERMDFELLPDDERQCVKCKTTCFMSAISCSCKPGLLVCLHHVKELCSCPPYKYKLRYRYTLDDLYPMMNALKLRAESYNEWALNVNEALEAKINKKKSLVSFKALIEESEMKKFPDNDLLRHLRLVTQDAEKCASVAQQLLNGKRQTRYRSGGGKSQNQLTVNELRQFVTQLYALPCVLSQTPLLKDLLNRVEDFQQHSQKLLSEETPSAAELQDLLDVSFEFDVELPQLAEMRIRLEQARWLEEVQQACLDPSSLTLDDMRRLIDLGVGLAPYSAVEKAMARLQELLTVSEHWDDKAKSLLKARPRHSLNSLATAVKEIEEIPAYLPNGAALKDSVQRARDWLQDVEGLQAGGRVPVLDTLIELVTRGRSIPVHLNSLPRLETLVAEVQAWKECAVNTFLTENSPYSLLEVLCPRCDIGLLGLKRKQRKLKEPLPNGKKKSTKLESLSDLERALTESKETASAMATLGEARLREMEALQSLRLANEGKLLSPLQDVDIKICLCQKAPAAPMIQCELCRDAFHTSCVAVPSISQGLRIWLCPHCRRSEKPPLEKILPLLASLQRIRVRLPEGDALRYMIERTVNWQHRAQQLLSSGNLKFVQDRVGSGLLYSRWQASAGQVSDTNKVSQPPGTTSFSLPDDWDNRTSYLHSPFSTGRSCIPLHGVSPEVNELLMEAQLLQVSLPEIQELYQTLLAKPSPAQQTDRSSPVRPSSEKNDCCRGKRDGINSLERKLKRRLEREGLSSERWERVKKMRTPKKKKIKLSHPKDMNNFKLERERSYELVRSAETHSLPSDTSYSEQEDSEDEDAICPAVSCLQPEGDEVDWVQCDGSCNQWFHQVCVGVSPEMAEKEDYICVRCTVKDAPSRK
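Measured: NADH fluorescence change, 30 min, RT. System: KDM5BΔAP 200 nM final, H3K4me3 peptide, α-KG, Fe(II), ascorbate, NAD⁺ plus FDH, pH 7.5 HEPES. Compounds: titrated, 10 min pre-incubation with enzyme.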
Numbers without * were called inactive; i = inactive. Shown is part of a subset that was picked to be rich in hits. Potency is read from the fitted curve at half-maximal effect.

SMILES	KDM5B inhibitor
COc1ccc(NC(=O)c2cnc3c(c2)N(c2ccccc2OC)CCC3)cn1	i
Cc1ccc(CNC(=O)Cn2ccn3nc4c(c3c2=O)CCCCC4)cc1	5.62µM*
Cc1ccc(C)c(N2CC(c3nc4ccccc4[nH]3)CC2=O)c1 (configuration not stated)	i
CC#CCn1cc2c3c(cccc31)[C@H](CC(C)C)N[C@H](C(=O)NC1CCCC1)C2	i
COc1cccc(NC(=O)Cn2nc3c(cc2=O)CCCCC3)c1	i
Cc1cn2nc(C(=O)NCCc3ccccc3)cc2c(=O)[nH]1	i
CC(C)c1nncn1C1CCN(S(=O)(=O)c2ccc(F)c(F)c2)CC1	i
CCCOc1ccc(C(=O)Cc2ccccc2)cc1	i
Cc1ccc(C2(O)CCN(CC(c3ccccc3)c3ccccc3)CC2)nc1	i
O=C(c1ccccn1)N1CCC2(CC1)NC(=O)N(Cc1ccc(F)cc1)C2=O	i
CC(C)NC(=O)N[C@H]1CCN2C(=O)c3cc(-c4ccccc4F)ccc3NC(=O)[C@H]12	i
Cc1noc(-c2ccc(OC(F)(F)F)cc2)c1C(=O)NCc1ccccc1Cl	i
O=C(Nc1ccccc1)C1CCCN1c1ncnc2ccccc12 (configuration not stated)	i
CCNc1ncnc2sc3c(c12)CCN(C(=O)COC)C3	35.5µM*
COc1ccccc1C(=O)N1CCCC2(C1)C(=NC1CCCCC1)NC(=O)N2c1cc(F)cc(F)c1 (configuration not stated)	i
CSc1nc(C)c(CCC(=O)NC(c2ccccc2)C(C)C)c(C)n1 (configuration not stated)	i
CC(C)(Oc1nn(Cc2cccc(Cl)c2)c2ccccc12)C(=O)NCCc1cnc[nH]1	i
Cc1ccccc1CC(=O)NCc1nnc2c(-c3nc(C(C)C)no3)cccn12	22.4µM*
CCn1nc(C(=O)Nc2cccc3ncccc23)c2ccccc2c1=O	i
CC(=O)Nc1ccc(NC(=O)c2cccc3c2ccn3C)cc1	i
COc1ccc(C(=O)N[C@@H]2C(=O)Nc3c(c(C)nn3C)[C@H]2c2ccc3c(c2)OCCO3)cc1OC	i
COc1ccc(-c2onc(C)c2C(=O)NCCCOC(C)C)cc1	i
COc1ccccc1Nc1ncc2c(n1)CN(C(=O)c1cc3ccccc3n1C)CCN2	39.8µM*
O=c1n(-c2ccc(F)cc2F)nc2n1CCN([S+](=O)([O-])c1cccs1)C2	i
COc1cccc(CC(=O)N[C@@H]2CN(c3ncccn3)C[C@H]2CO)c1	25.1µM*
SMILES	KDM5B inhibitor
O=C(CCc1nc2ccccc2c(=O)[nH]1)N1CCCCC1	i
O=C1Nc2ccc(-c3ccc(F)cc3F)cc2C(=O)N2C[C@H](O)C[C@@H]12	i
CC(C)N(C)CC1CCN(C(=O)Nc2cccc(Cl)c2)CC1	i
Cc1ncoc1C(=O)N1CCC2(CC1)CC(N(Cc1ccc(F)cc1)C1CC1)CCO2 (configuration not stated)	i
Cc1ccc2c(C(=O)Nc3ccc(Cl)nc3)cnn2c1	39.8µM*
COc1ccc(/C=C/c2ccc3cccc([N+](=O)[O-])c3n2)cc1OC	i
O=C(CCc1ccc(-c2ccc(Cl)cc2)[nH]1)N[C@@H]1C[C@@H]2OCC[C@@H]21	31.6µM*
Cc1noc(C)c1-c1cc2cc(CN(C)C)oc2c(NCCc2ccccc2)n1	i
O=C(c1ccoc1)N1CCCn2cc(-c3ccccc3)nc21	i
Cc1cc(CSc2nnc(-c3cccnc3)n2C)no1	i
O=C(O)c1ccc(Cl)cc1I	i
CN(C)C[C@@H]1CN(c2ccncn2)C[C@H]1NS(=O)(=O)Cc1cccc(F)c1	i
CCC(CC)C(CNc1ccc2nnnn2n1)N1CCCC1 (configuration not stated)	i
Cc1noc(-c2ccc3c(c2)OCO3)c1C(=O)NC(C)CCc1ccccc1 (configuration not stated)	28.2µM*
O=C1c2ccccc2S(=O)(=O)N1Cc1nc(-c2ccc(Cl)c(Cl)c2)cs1	i
CC1(C(=O)NC2CCOCC2)COCc2cnc(Nc3ccccc3)nc21 (configuration not stated)	i
COc1ccc(-c2cnc3[nH]cc(CC(=O)N4CCC(OC)CC4)c3c2)cc1	35.5µM*
c1csc(CNCCC2CCCCC2)c1	i
N#Cc1cccc(-c2cn3c(n2)N(C(=O)c2ccco2)CCC3)c1	25.1µM*
O=C(COc1ccc([N+](=O)[O-])cc1)Nc1ccc2oc(-c3ccc(F)cc3)nc2c1	i
COCCNC(=O)[C@@H]1CCC[C@@H](NC(=O)C(C)(C)C)CN(C)C(=O)C1	i
COc1ccc(C(CNC(=O)c2oc3ccccc3c2C)N2CCCCC2)cc1 (configuration not stated)	i
CC(C)Oc1cccc2c1c(NC(=O)C1CCOCC1)nn2C	i
O=S(=O)(Cc1coc(-c2ccc(Cl)cc2)n1)CC1CCCO1 (configuration not stated)	i
O=C(Cc1ccc(Cl)cc1)NNC(=O)C1CCCCC1	i
SMILES	KDM5B inhibitor
O=C(O)c1cc(Sc2ccccc2C(F)(F)F)nc2ccccc12	i
CCC1c2nccn2CCCN1C(=O)CCn1nc(C)cc1C (configuration not stated)	i
Cc1ccc(NC(=O)N2CCCC(c3ccccc3)C2)cc1 (configuration not stated)	i
CNc1nc(-c2ccc3c(c2)OCCCO3)cs1	i
COc1ccc(-c2ccc3c(c2)C(=O)N2CC[C@H](NC(=O)c4cccs4)[C@H]2C(=O)N3)c(OC)c1	28.2µM*
Cc1ccc(C(=O)NCc2nnc3ccc(-c4ccccc4)nn23)c(C)c1	28.2µM*
Cc1nc(CSCC(=O)NCc2cccs2)cs1	i
CN(C)C(=O)N1CCC2(CC1)CN(C(=O)Cc1cccc(O)c1)Cc1ccccc1O2	i
Cc1ccc(C)c(S(=O)(=O)c2nnn3c2nc(N2CCCCC2)c2ccccc23)c1	i
O=C(Nc1ncn(Cc2cccc(C(F)(F)F)c2)n1)c1ccn(COc2ccc(Cl)cc2)n1	i
COc1ccc2[nH]c3c(c2c1)CCNC31CCN(C(=O)c2cc(C)nn2C)CC1	i
COc1cccc(C2CNC(=O)c3nc(-c4ccc(C(=O)N(C)C)o4)[nH]c3C2)c1 (configuration not stated)	28.2µM*
COc1cccc(F)c1-c1ncc2c(n1)OCCN(c1cccc(C(F)(F)F)c1)C2=O	i
